Laboratory results published in PubChem BioAssay AID1053117 (Broad Institute, 2014).
Results with a measured potency or affinity are listed apart. Active and inactive are the calls of the source.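 The calls were made as follows: active = compounds lowering cell ATP signal with a fitted half-effect dose at most twice the top valid dose; inconclusive = flat curve with 30 to 70% signal loss, or bad fit; inactive = wrong direction, flat within 30%, or weaker than limit.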

Assay: viability loss in HEK293 kidney cells – cell-based, cherry-picks, set 5, cytotoxicity control, dose response (AID 1053117);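 also: more negative means greater loss of ATP signal and more cytotoxicity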

**Q.** With `C=C1C(=O)O[C@@H]2C[C@@H](C)[C@@H]3C=CC(=O)[C@@]3(C)[C@@H](O)[C@H]12` as the molecule, how does the outcome read?
**A.** inactive
